{"source": "PubChem BioAssay AID977610", "origin": "cited, not measured here", "assay": "PubChem AID 977610", "settings": "PDB protein-ligand complexes, literature Ki", "key": {"[1]": {"settings": "protein: type II dehydroquinase dehydratase from Mycobacterium tuberculosis, PDB entry 4kiw unless noted"}}, "note": "In all, about 3,600 compounds went through this assay and about 3,600 (100%) were called active. Cut-off not given; nearly all actives show Ki up to about 18000 µM. So high a share suggests a set chosen from earlier hits. The list shows a part of the results.", "data": [{"smiles": "O=C(O)c1cc(NCc2cccc([N+](=O)[O-])c2)cc(C(=O)O)c1", "values": [{"measurement": "Ki", "setting": "[1]", "value": "7.5 µM (active)"}]}, {"smiles": "O=C(O)c1cc(OCc2cccc([N+](=O)[O-])c2)cc(C(=O)O)c1", "values": [{"measurement": "Ki", "setting": "[1]", "value": "140 µM [protein: type II dehydroquinase dehydratase from Mycobacterium tuberculosis, PDB entry 4kiu] (active)"}]}, {"smiles": "O=C(O)c1cc(O)c(O)c(Oc2cccc([N+](=O)[O-])c2)c1", "values": [{"measurement": "Ki", "setting": "[1]", "value": "50 µM [protein: type II dehydroquinase dehydratase from Mycobacterium tuberculosis, PDB entry 4kij] (active)"}]}, {"smiles": "CCC(CC)O[C@@H]1C=C(C(=O)O)C[C@H](N)[C@H]1NC(C)=O", "values": [{"measurement": "Ki", "setting": "protein: Neuraminidase from the B/Lyon/CHU/15.216/2011 virus, PDB entry 4cpy", "value": "0.491 µM (active)"}, {"measurement": "Ki", "setting": "protein: Neuraminidase, PDB entry 4gzp", "value": "0.0143 µM (active)"}]}, {"smiles": "CCC(CC)O[C@@H]1CC(C(=O)O)C[C@H](N)[C@H]1NC(C)=O", "note": "(some centres undefined)", "values": [{"measurement": "Ki", "setting": "[1]", "value": "0.017 µM [protein: neuraminidase, PDB entry 4gzt] (active)"}]}, {"smiles": "O[C@@H]1[C@@H](O)[C@H](O)[C@]2(O)CC[C@H]1N2", "values": [{"measurement": "Ki", "setting": "[1]", "value": "4600 µM [protein: Beta-glucosidase 1, PDB entry 4iie] (active)"}]}, {"smiles": "O=C(O)CCCC(=O)O", "values": [{"measurement": "Ki", "setting": "[1]", "value": "30000 µM [protein: Delta-1-pyrroline-5-carboxylate dehydrogenase, mitochondrial, PDB entry 4lh3] (active)"}]}, {"smiles": "O=C(O)C(O)(C(F)(F)F)C(F)(F)F", "values": [{"measurement": "Ki", "setting": "[1]", "value": "27 µM [protein: Mandelate racemase, PDB entry 4fp1] (active)"}]}, {"smiles": "O=C(CO)[C@@H](O)[C@H](O)CF", "values": [{"measurement": "Ki", "setting": "[1]", "value": "25 µM [protein: XYLULOSE KINASE, PDB entry 4bc5] (active)"}]}, {"smiles": "CC(C)CN(C[C@@H](O)[C@H](Cc1ccccc1)NC(=O)O[C@H]1CO[C@H]2OCC(F)(F)[C@H]21)S(=O)(=O)c1ccc(N)cc1", "values": [{"measurement": "Ki", "setting": "[1]", "value": "5.8e-06 µM [protein: HIV-1 Protease, PDB entry 4u8w] (active)"}]}, {"smiles": "C[C@](COC(=O)Cc1ccccc1)([C@@H](Nc1c(C=O)cc2ccccn12)C(=O)O)S(=O)O", "values": [{"measurement": "Ki", "setting": "[1]", "value": "0.042 µM [protein: Beta-lactamase SHV-1, PDB entry 4gd6] (active)"}]}, {"smiles": "OC(c1ccc(Cl)s1)(c1ccc(Cl)s1)[C@H]1CN2CCC1CC2", "values": [{"measurement": "Ki", "setting": "[1]", "value": "0.36 µM [protein: Choline kinase alpha, PDB entry 4da5] (active)"}]}, {"smiles": "CC(=O)N[C@H](Cc1ccccc1)P(O)O", "values": [{"measurement": "Ki", "setting": "[1]", "value": "10 µM [protein: Serine protease splA, PDB entry 3ufa] (active)"}]}, {"smiles": "CN(C)C[C@@H](c1ccc(O)cc1)C1(O)CCCCC1", "values": [{"measurement": "Ki", "setting": "[1]", "value": "235 µM [protein: Transporter(delta13 mutant), PDB entry 4mm7] (active)"}]}, {"smiles": "O=C(O)C[C@@]12O[C@H]3C=CCN[C@H]3[C@@H]1C(=O)N[C@H]2C(=O)O", "values": [{"measurement": "Ki", "setting": "[1]", "value": "210 µM [protein: Glutamate receptor 2, PDB entry 4isu] (active)"}]}, {"smiles": "Nc1cccc(F)c1C(=O)O", "values": [{"measurement": "Ki", "setting": "[1]", "value": "34 µM [protein: Mycobacterium tuberculosis anthranilate phosphoribosyl transferase, PDB entry 4owo] (active)"}]}, {"smiles": "Nc1c(F)cccc1C(=O)O", "values": [{"measurement": "Ki", "setting": "[1]", "value": "1090 µM [protein: Mycobacterium tuberculosis anthranilate phosphoribosyl transferase, PDB entry 4owm] (active)"}]}, {"smiles": "Cc1ncc(CO[P+](O)(O)O)c(CN=Nc2nc3ccccc3s2)c1O", "values": [{"measurement": "Ki", "setting": "[1]", "value": "10.4 µM [protein: Mycobaterium tuberculosis transaminase BioA, PDB entry 4mqp] (active)"}]}, {"smiles": "O[C@H]1[C@H](O)[C@@H](O)CN2CC[C@H](O)[C@H]12", "values": [{"measurement": "Ki", "setting": "[1]", "value": "6.6 µM [protein: Beta-glucosidase 1, PDB entry 4iif] (active)"}]}, {"smiles": "Nc1cc(F)ccc1C(=O)O", "values": [{"measurement": "Ki", "setting": "[1]", "value": "380 µM [protein: Mycobacterium tuberculosis anthranilate phosphoribosyl transferase, PDB entry 4n8q] (active)"}]}, {"smiles": "Nc1ccc(F)cc1C(=O)O", "values": [{"measurement": "Ki", "setting": "[1]", "value": "60 µM [protein: Mycobacterium tuberculosis anthranilate phosphoribosyl transferase, PDB entry 4own] (active)"}]}, {"smiles": "Nc1nc(-c2ccc(Cc3ccccc3)cc2)cs1", "values": [{"measurement": "Ki", "setting": "[1]", "value": "2 µM [protein: Human Leukotriene A4 Hydrolase, PDB entry 4l2l] (active)"}]}, {"smiles": "CCCCSC[C@H]1CN(Cc2c[nH]c3c(N)ncnc23)C[C@@H]1O", "values": [{"measurement": "Ki", "setting": "[1]", "value": "1.5e-06 µM [protein: 5'-methylthioadenosine/S-adenosylhomocysteine nucleosidase, PDB entry 4f3c] (active)"}]}]}
